Measured values: PubChem BioAssay AID720597 (Broad Institute, 2013)
Results with a measured potency or affinity are listed apart. Activity calls are given as the source filed them.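 Rule for the calls: active = fitted half-maximal dose no more than twice the top valid tested dose, for compounds that lower signal; inconclusive = fit invalid, or curve flat with activity between -70 and -30; inactive = potency past limit, curve flat within ±30, or signal increasing.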

biological target: NAD-dependent protein deacylase sirtuin-5, mitochondrial (Homo sapiens) (UniProt Q9NXA8); assay: blockers of sirtuin-5 peptide desuccinylation – biochemical, fluorescence imaging, cherry-pick, set 6, dose response (AID 720597); conditions: Purified SirT5, succinyl-peptide-AMC/trypsin fluorescence; series mostly up to 15 µM;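 note: lower AMC signal can also come from blocking the trypsin step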
Sequence (Q9NXA8 whole entry, looked up): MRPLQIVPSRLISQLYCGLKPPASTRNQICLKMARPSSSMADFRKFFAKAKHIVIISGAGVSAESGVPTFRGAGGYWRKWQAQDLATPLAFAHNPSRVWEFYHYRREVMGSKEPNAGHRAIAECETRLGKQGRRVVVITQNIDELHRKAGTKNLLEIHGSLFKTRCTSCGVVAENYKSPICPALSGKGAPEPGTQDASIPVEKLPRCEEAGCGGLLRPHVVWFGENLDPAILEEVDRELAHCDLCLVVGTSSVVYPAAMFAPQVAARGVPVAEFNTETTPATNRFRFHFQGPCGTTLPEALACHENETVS

outcome, inactive:
OC[C@@H]1[C@H](c2ccccc2)C2(CN(Cc3nccs3)C2)N1Cc1cccnc1
NC(=O)NCC#Cc1ccc2c(c1)[C@]1(C(=O)N2)[C@H](c2ccccc2OCCO)N2[C@H](c3ccccc3)[C@H](c3ccccc3)OC(=O)[C@H]2[C@@H]1C(=O)N1CCN(c2ncccn2)CC1
C[C@H](CO)N1C[C@H](C)[C@H](CN(C)S(C)(=O)=O)Oc2c(NC(=O)c3ccncc3)cccc2C1=O
C[C@H](CO)N1C[C@H](C)[C@H](CN(C)C(=O)NC2CCCCC2)Oc2cc(/C=C/c3ccccc3)ccc2S1(=O)=O
COc1cccc(-c2cn(CC[C@@H]3CC[C@H](NC(=O)CC4CC4)[C@@H](CO)O3)nn2)c1
C[C@@H]1CN([C@H](C)CO)S(=O)(=O)c2ccc(/C=C/c3ccccc3)cc2O[C@@H]1CN(C)Cc1ccccc1
C[C@H]1CN([C@@H](C)CO)S(=O)(=O)c2ccc(C#Cc3ccc(F)cc3)cc2O[C@@H]1CN(C)S(C)(=O)=O
CC(C)CC#Cc1ccc2c(c1)O[C@@H](CN(C)S(=O)(=O)c1cccc(F)c1)[C@@H](C)CN([C@H](C)CO)S2(=O)=O
Cc1noc(C)c1NC(=O)Nc1cccc2c1O[C@H](CN(C)Cc1ccc(Oc3ccccc3)cc1)[C@H](C)CN([C@@H](C)CO)C2=O
C[C@H](CO)N1C[C@H](C)[C@H](CN(C)Cc2ccc(C(F)(F)F)cc2)Oc2c(NC(=O)c3nc4ccccc4s3)cccc2C1=O
COCC(=O)N1C[C@@H](C)[C@@H](OC)CN(C)C(=O)c2cc(NC(=O)c3cc(C)on3)ccc2OC[C@H]1C
COc1ccc(NC(=O)N(C)C[C@@H]2Oc3ccc(NS(=O)(=O)c4ccc(F)cc4)cc3C(=O)N([C@H](C)CO)C[C@@H]2C)cc1
Cc1ccc(NC(=O)C2CC(=O)n3ncnc3N2)cc1 (centres undefined)
Cc1noc(C)c1NC(=O)Nc1ccc2c(c1)C(=O)N([C@H](C)CO)C[C@@H](C)[C@@H](CN(C)Cc1ccc(C(=O)Nc3ccccc3N)cc1)O2
C[C@H]1CN([C@@H](C)CO)C(=O)Cc2cc(NC(=O)Nc3ccc(F)cc3)ccc2O[C@@H]1CN(C)C
C[C@H]1CN([C@@H](C)CO)S(=O)(=O)c2ccc(/C=C/c3ccccc3)cc2O[C@H]1CN(C)C(=O)c1ccc2c(c1)OCO2
C[C@H](O)C#Cc1cnc2c(c1)C(=O)N([C@H](C)CO)C[C@H](C)[C@@H](CN(C)CC1CCCC1)O2
C[C@@H]1CCCCO[C@H](CN(C)C(=O)Cc2ccccc2)[C@@H](C)CN([C@H](C)CO)C(=O)c2cc(NS(=O)(=O)c3cn(C)cn3)ccc2O1
COc1ccc(NC(=O)N(C)C[C@@H]2Oc3cc(C#CCC(C)C)ccc3S(=O)(=O)N([C@@H](C)CO)C[C@@H]2C)cc1
C[C@H]1CN([C@@H](C)CO)C(=O)Cc2cc(NC(=O)Nc3ccc(F)cc3)ccc2O[C@H]1CN(C)C
C[C@@H]1CN([C@H](C)CO)C(=O)c2cc(C#CCN(C)C)cnc2O[C@@H]1CN(C)Cc1ccncc1
O=C(N[C@H]1C=C[C@H](CC(=O)N2CCOCC2)O[C@H]1CO)c1ccccn1
C[C@@H]1CN([C@H](C)CO)C(=O)c2cc(-c3cccc(F)c3)cnc2O[C@@H]1CN(C)C
O=C(Nc1cc(F)ccc1F)N1CC(=O)N2[C@H](CO)[C@@H](c3ccc(C#CC4CCCCC4)cc3)[C@@H]2C1
C[C@@H]1CN([C@@H](C)CO)C(=O)Cc2cc(NS(=O)(=O)c3ccc(Cl)cc3)ccc2O[C@H]1CN(C)Cc1ccc(Oc2ccccc2)cc1
O=C(C[C@@H]1C[C@H]2c3cc(NC(=O)Nc4ccccc4F)ccc3O[C@H]2[C@H](CO)O1)NCC1CC1
COc1ccc(S(=O)(=O)Nc2ccc3c(c2)C(=O)N([C@H](C)CO)C[C@@H](C)[C@H](CN(C)Cc2ccc(Oc4ccccc4)cc2)O3)cc1
COc1cccc(NC(=O)N2CC(=O)N3[C@@H](CO)[C@H](c4ccc(C#CCC5CCCC5)cc4)[C@@H]3C2)c1
CCC(=O)N(C)C[C@@H]1Oc2ncc(-c3ccc(F)cc3)cc2C(=O)N([C@@H](C)CO)C[C@@H]1C
